In all, about 310,000 compounds went through this assay and about 14,000 (4.5%) showed an effect of 50% or more. The effect is printed as a negative number. The list comes from a sample in which strong results are over-represented; it also holds similar structures and randomly drawn compounds.
Each molecule was assayed against human ether-à-go-go-related gene (hERG) potassium channel (human, UniProt Q12809) (assay: primary screen, population patch clamp on CHO cells stably expressing hERG; higher = less effect of the substance).
Chain of human ether-à-go-go-related gene (hERG) potassium channel (Q12809 whole entry, looked up): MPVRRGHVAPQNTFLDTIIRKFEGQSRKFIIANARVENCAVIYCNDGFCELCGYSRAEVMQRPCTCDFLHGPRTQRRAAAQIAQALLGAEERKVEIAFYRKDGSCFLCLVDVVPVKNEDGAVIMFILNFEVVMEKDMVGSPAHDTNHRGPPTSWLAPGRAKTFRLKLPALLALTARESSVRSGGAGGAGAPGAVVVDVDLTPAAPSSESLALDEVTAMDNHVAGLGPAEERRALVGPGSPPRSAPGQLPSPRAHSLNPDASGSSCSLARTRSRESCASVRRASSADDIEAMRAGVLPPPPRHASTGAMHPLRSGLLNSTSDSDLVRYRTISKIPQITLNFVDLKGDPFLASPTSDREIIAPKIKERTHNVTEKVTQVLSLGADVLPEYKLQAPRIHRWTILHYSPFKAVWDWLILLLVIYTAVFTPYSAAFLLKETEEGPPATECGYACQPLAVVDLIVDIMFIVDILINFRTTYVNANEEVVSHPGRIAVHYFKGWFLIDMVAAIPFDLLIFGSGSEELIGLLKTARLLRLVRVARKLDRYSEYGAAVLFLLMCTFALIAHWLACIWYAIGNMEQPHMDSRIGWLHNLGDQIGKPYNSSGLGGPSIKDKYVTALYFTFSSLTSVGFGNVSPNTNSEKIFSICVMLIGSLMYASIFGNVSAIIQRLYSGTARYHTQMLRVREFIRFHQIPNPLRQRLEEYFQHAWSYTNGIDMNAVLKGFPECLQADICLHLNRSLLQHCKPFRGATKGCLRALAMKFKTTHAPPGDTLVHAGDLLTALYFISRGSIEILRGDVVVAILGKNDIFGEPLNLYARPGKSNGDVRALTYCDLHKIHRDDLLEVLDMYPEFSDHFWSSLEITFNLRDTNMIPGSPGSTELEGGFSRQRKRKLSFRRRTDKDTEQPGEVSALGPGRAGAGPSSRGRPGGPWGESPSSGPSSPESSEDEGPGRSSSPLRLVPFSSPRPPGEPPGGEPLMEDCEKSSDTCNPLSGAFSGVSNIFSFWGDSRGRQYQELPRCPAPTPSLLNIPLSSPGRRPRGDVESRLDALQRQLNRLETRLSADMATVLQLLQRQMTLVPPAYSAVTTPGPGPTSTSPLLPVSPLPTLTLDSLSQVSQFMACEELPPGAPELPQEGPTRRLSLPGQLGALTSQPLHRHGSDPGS
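Further: peak tail current of the secondary pulse compared with the same well before compound.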

Structure (SMILES)	hERG current change (%, negative = inhibition) at 10uM [%]
Cc1cc(N2CCN(C(=O)Nc3ccc(F)cc3F)CC2)c2ccccc2n1	-72.2
O=C1CCCN1CCCn1cnc2c([nH]c3ccc(F)cc32)c1=O	-42.2
COc1ccc(C2CC(c3ccc(OC)c(OC)c3)=NN2C(=O)c2ccccc2)cc1 (centres unmarked)	9.33
COC(=O)c1nnn(-c2nonc2N)c1CN1CCc2ccccc21	4.57
CSCC(=O)NC1CCCc2c1cnn2-c1ccc(C)c(C)c1 (centres unmarked)	-28
CC1Cc2ccccc2N1C(=O)CSc1nnc2n1C(C)(C)Cc1ccccc1-2 (centres unmarked)	-3.06
COc1ccc(CCC(=O)N2CCN(S(=O)(=O)c3ccc(OC)cc3)CC2)cc1	-8.45
Cc1cc(C(=O)OCC(=O)NC2CCS(=O)(=O)C2)c(C)n1-c1ccccc1 (centres unmarked)	-6.8
CCN(CC)CCOc1ccc2nc(N(C)C)sc2c1.Cl	11.1
O=C(NCC1CCCN1S(=O)(=O)c1cccs1)c1ccccc1 (centres unmarked)	16.5
CN(CCCNC(=O)CCC(=O)N1CCOc2ccc(Cl)cc21)Cc1ccccc1	-64.1
C/C(=N\NC(=O)c1ccncc1)c1cccc(NC(=O)c2ccc(C(C)(C)C)cc2)c1	-53.7
CN(CCCC(=O)Nc1ccncc1)S(=O)(=O)c1ccc(Cl)cc1	-53.8
CCCCCCC(=O)N/N=C/c1ccc(Br)cc1	1.25
ON1C(c2ccc(Cl)cc2Cl)N(O)[C@H]2CCCC[C@H]21 (some centres unmarked)	-1.85
COc1ccc2cc(C(=O)OC(C)C)sc(=O)c2c1OC	2.45
Clc1ccc2[nH]c3c(NCCN4CCOCC4)ncnc3c2c1	-61.8
CCC(=O)Nc1ccc2c(c1)nc(CCN1CCC(C)CC1)n2C	1.48
CN1CCN(C(=O)c2c(NC(=O)c3ccco3)sc3c2CCC(C(C)(C)C)C3)CC1 (centres unmarked)	-69.5
COc1ccccc1N1CCN(C(=O)c2ccc(S(=O)(=O)N3CCCCCC3)cc2)CC1	-39.8
O=C1C2C(C(=O)N1c1nccs1)C1C=CC2C12CC2 (centres unmarked)	-8.95

Structure (SMILES)	hERG current change (%, negative = inhibition) at 10uM [%]
Nc1ccc(C2(c3ccc(N)cc3)CCCCC2)cc1	22.1
COC(=O)C1C(O)=C(C=Nc2ccc3ccccc3c2)C(=O)CC1(C)C (centres unmarked)	-8.23
CC1CCN(S(=O)(=O)c2ccc3c(c2)N(CC(=O)NCc2cccnc2)C(=O)CS3)CC1	-53.3
CN(Cc1nccn1C)C(=O)CC1C(=O)NCCN1Cc1ccc(F)cc1Cl (centres unmarked)	-68.9
CC1(C)CC(=O)/C(=C(\O)CCCN2C(=O)c3ccccc3C2=O)C(=NCCO)C1	11.7
COc1ccccc1CNC(=O)C(NC(=O)Nc1ccccc1)C(C)C (centres unmarked)	13
COCCN(C(=O)c1csnn1)C(C(=O)NC1CCCCC1)c1ccccc1F (centres unmarked)	3.83
CCOC(=O)NNC(=S)Nc1c(C)n(C)n(-c2ccccc2)c1=O	4.89
CC(=O)NCCC(=O)Nc1nc(-c2cccs2)c(-c2cccs2)s1	-6.66
O=[N+]([O-])c1ccc(N2CCCCC2)cc1N1CCOCC1	-11.3
CC1CCCCC1NC(=O)COn1nnc2ccc(Cl)cc21 (centres unmarked)	-14.3
CCOc1ccc(CC(=O)N/N=C/c2cccnc2)cc1OCC	14
O=C(O)c1cnc(-c2ccccc2)nc1Sc1ccccc1	14.2
COc1cccc(OC)c1OCCCN1CCC(Cc2ccccc2)CC1.O=C(O)C(=O)O	-80.6
O=C(NCCN1CCN(c2ccccc2)CC1)c1cccn2c(=O)c3cc(Cl)ccc3nc12	-45.4
O=C(NCCCN1CCN(c2ccc(F)cc2)CC1)c1cccc(N2CCCC2=O)c1	-48.5
O=C(C1=C[C@@H](c2ccc(C(F)(F)F)cc2)C[C@@H](OCCCCO)O1)N1CCCCCCC1	-51.3
CCN1CCN(Cc2cccnc2)CC1	17.1
CCn1c(NCc2cccc(OC)c2OC)nc2ccccc21	-21
CCCCc1n(CC(=O)c2ccc(Cl)cc2)c2ccccc2[n+]1C.[Br-]	8.02
